Screens (PubChem)
FECH block: human FECH heme synthesis enzyme inhibition; AID 1671448; P22830; calls only at 10 µM (by protocol); purified FECH, Ni-mesoporphyrin absorbance 550 nm; hit rate 3.3% among 20,000;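 active = enzyme reaction rate more than 3 SD below the solvent-only control wells on the same plate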;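 note: lower slope than DMSO wells means FECH inhibition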
Of the large screens only hits and unclear results are named; the others gave an inactive call. Shown is part of a subset that was picked to be rich in hits.

Cc1cccc(N2CCN(C(=O)c3nc4ccccc4n(C)c3=O)CC2C)c1 (configuration not stated)	FECH block active
COc1ccc(NC(=O)CN2CCN(Cc3ccccc3C)S2(=O)=O)cc1	none
CC(C)Cc1nc(CN(C)Cc2ccnc3ccccc23)no1	none
O=S(=O)(Nc1nc2n(n1)C(c1c(F)cccc1Cl)C=C(c1ccccc1)N2)c1ccccc1 (configuration not stated)	FECH block active
Cc1ccc(OCc2cc(=O)n3oc(C)cc3n2)c(NC(=O)c2ccccc2F)c1	none
O=C(CN1CCN(Cc2ccccc2Cl)S1(=O)=O)Nc1ccccc1	none
O=C(NC1CCCC1)c1nc[nH]c1C(=O)NC1CC1	none
CC(C)n1cnc2nc(CSc3ccccc3NC(=O)c3cccc(Cl)c3)cc(=O)n21	none
Cc1ccc(NC(=O)CNCc2cnn(-c3cccc(F)c3)c2)c(C)c1	none
Cc1nc2ncnn2c(Sc2ccccc2NC(=O)c2ccc(Cl)cc2)c1C	none
CCCc1c(C)nc2ncnn2c1Sc1ccccc1NC(=O)c1ccc(C)cc1	none
Cc1ccc(Cl)cc1N1CCN(C(=O)c2nc3ccccc3n(C)c2=O)CC1	none
CCN(CC)c1cc(N2[C@@H]3CC[C@H]2CC(O)C3)nc(N)n1 (some centres not stated)	none
CCC(CC)n1nc(C)cc1NC(=O)C(=O)Nc1ccc(C)cc1C	none
C=CCNC(=O)CN1c2ccc(Br)cc2-c2ccccc2S1(=O)=O	FECH block active
CCc1ccccc1NS(=O)(=O)c1cc(C(=O)N2CCCC2)cs1	none
Cc1cccc(CN2CCCN(CC(=O)Nc3cccc(C)c3)S2(=O)=O)c1	none
CC(C)(C)c1ccc(-c2nc3nc(CN4CCCCC4)cc(=O)n3[nH]2)cc1	none
COc1ccc(S(=O)(=O)Nc2cnc(N3CC=C(c4ccccc4C)CC3)c(C(=O)O)c2)cc1	none
